Legend:
Assay in all cases: HT-SELEX; 20 mM HEPES pH 7, 140 mM KCl, 5 mM NaCl, 1 mM K2HPO4, 2 mM MgSO4, 100 uM EGTA, ZnSO4, 0.1% Tween20; room temperature, 1 h; high values mean tight binding
Conditions in all cases: protein: ivt; tags: eGFP (N-terminal); dsDNA, one strand shown
ZNF721 full-length = ZNF721 full-length (Homo sapiens, UniProt Q8TF20-2 1-923)
Procedure, shortened: (§1)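 The binding signal is a relative k-mer count in selected reads, and higher values mean tighter binding. To obtain these reads, bead-bound tagged transcription factor (full-length or DNA-binding-domain fragment, produced in HEK293 lysate or cell-free extract) was mixed with a randomized 40-base DNA library for 1 h at room temperature in low-stringency HEPES/KCl buffer with Tween20. Bound DNA was recovered by washing and heat elution, PCR-amplified through successive cycles and sequenced on Illumina (~3 million 60 bp reads per sample).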

ZNF721 DBD1 = ZNF721 DBD1 (Homo sapiens, UniProt Q8TF20-2 29-461)
Procedure, shortened: as §1

ZNF721 DBD2 = ZNF721 DBD2 (Homo sapiens, UniProt Q8TF20-2 395-923)
Procedure, shortened: as §1

Sequence of ZNF721 DBD2 (Q8TF20 383-911): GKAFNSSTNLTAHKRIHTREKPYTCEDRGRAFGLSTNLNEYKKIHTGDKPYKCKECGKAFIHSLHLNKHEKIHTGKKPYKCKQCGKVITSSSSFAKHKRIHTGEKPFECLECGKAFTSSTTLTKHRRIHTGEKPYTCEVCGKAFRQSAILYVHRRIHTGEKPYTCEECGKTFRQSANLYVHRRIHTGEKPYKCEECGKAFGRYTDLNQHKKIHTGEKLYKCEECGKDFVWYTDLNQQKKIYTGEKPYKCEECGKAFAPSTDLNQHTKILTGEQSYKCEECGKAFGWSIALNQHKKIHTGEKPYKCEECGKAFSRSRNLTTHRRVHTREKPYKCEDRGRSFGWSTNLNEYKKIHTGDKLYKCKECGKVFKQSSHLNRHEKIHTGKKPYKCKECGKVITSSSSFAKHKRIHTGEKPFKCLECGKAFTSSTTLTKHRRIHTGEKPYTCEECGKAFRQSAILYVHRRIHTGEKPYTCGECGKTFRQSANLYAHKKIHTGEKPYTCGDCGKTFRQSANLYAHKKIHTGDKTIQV
Sequence of ZNF721 full-length (Q8TF20 other isoform, or with tags, fused parts or gaps): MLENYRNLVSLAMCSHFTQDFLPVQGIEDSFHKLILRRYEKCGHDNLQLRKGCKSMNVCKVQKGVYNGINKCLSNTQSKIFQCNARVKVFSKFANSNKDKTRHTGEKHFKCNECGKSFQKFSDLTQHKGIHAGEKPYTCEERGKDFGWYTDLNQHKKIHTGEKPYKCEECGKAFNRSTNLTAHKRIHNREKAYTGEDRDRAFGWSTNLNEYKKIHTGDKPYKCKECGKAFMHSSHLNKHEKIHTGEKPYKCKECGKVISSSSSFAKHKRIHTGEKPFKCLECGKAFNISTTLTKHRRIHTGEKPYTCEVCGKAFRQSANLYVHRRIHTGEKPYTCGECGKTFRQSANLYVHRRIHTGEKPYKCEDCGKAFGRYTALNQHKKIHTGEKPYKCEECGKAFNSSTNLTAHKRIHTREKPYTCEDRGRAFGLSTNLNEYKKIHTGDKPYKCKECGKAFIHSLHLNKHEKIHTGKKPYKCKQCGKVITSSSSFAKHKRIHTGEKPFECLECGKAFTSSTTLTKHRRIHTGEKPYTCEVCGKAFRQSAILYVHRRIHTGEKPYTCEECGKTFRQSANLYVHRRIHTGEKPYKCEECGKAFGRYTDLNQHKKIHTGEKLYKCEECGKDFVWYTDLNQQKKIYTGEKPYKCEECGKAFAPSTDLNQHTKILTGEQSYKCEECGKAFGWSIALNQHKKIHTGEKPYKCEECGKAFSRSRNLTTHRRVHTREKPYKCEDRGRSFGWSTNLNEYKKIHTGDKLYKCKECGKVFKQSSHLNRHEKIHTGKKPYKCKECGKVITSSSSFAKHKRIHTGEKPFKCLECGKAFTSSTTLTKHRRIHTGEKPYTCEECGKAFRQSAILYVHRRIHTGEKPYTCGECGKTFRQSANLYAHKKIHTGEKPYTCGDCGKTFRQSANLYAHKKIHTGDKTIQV
Sequence of ZNF721 DBD1 (Q8TF20 17-449): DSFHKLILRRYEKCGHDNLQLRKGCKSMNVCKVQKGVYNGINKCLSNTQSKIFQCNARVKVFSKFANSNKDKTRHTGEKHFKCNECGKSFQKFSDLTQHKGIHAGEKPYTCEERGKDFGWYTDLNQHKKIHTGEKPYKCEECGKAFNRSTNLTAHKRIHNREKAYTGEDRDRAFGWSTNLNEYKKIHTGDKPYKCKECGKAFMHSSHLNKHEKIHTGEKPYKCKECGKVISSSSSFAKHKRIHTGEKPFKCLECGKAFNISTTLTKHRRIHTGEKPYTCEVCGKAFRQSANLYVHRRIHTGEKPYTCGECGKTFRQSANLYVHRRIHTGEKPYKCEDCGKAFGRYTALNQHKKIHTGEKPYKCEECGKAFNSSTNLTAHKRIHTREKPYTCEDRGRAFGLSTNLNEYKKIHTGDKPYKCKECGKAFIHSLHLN

Sequence	binding signal (ZNF721 full-length)	binding signal (ZNF721 DBD1)	binding signal (ZNF721 DBD2)
CCACCCACCG	0.143 relative 10-mer count	0.00615 relative 10-mer count	0.00731 relative 10-mer count
AGCATCCCCA	0.136 relative 10-mer count	0.0121 relative 10-mer count	0.0674 relative 10-mer count
CCACCTCCCC	0.278 relative 10-mer count	0.0134 relative 10-mer count	0.00336 relative 10-mer count
CCCGCGCCCC	0.146 relative 10-mer count	0.00505 relative 10-mer count	0.0018 relative 10-mer count
GCCACCCACC	0.147 relative 10-mer count	0.00605 relative 10-mer count	0.00312 relative 10-mer count
CCACCTCCCA	0.127 relative 10-mer count	0.0061 relative 10-mer count	0.00384 relative 10-mer count
CCCCACCACG	0.11 relative 10-mer count	0.0039 relative 10-mer count	0.00623 relative 10-mer count
CCCACTCCCC	0.155 relative 10-mer count	0.00656 relative 10-mer count	0.00372 relative 10-mer count
CCCCTCCTCC	0.154 relative 10-mer count	0.00794 relative 10-mer count	0.00515 relative 10-mer count
ATCCCACCCC	0.123 relative 10-mer count	0.00573 relative 10-mer count	0.00168 relative 10-mer count
CCTCCCCCCC	0.236 relative 10-mer count	0.0115 relative 10-mer count	0.00707 relative 10-mer count
CCCCCCCCAC	0.257 relative 10-mer count	0.0089 relative 10-mer count	0.00539 relative 10-mer count
CAGCGTTACC	0.138 relative 10-mer count	0.00147 relative 10-mer count	0.297 relative 10-mer count
ACCCACCGCC	0.114 relative 10-mer count	0.00482 relative 10-mer count	0.00455 relative 10-mer count
ATAGCTTCAT	0.118 relative 10-mer count	0.158 relative 10-mer count	0.00288 relative 10-mer count
AAAAAAAAGG	0.175 relative 10-mer count	0.00477 relative 10-mer count	0.12 relative 10-mer count
ATAAAAAAGC	0.12 relative 10-mer count	0.0221 relative 10-mer count	0.0443 relative 10-mer count
AGCTATACCA	0.14 relative 10-mer count	0.0816 relative 10-mer count	0.003 relative 10-mer count
CCCCGCCCCC	0.297 relative 10-mer count	0.0122 relative 10-mer count	0.00228 relative 10-mer count
AAAAAAGCGG	0.11 relative 10-mer count	0.0255 relative 10-mer count	0.0279 relative 10-mer count

Sequence	binding signal (ZNF721 full-length)	binding signal (ZNF721 DBD1)	binding signal (ZNF721 DBD2)
CCCCCCCCCA	0.16 relative 10-mer count	0.00477 relative 10-mer count	0.00312 relative 10-mer count
GCAAAAAAAA	0.118 relative 10-mer count	0.0105 relative 10-mer count	0.056 relative 10-mer count
CCCTACCACC	0.104 relative 10-mer count	0.00578 relative 10-mer count	0.0144 relative 10-mer count
CGCCCTCCCC	0.172 relative 10-mer count	0.0066 relative 10-mer count	0.00252 relative 10-mer count
CCGCCCCCGC	0.127 relative 10-mer count	0.00491 relative 10-mer count	0.0018 relative 10-mer count
AGGGGGGAGG	0.149 relative 10-mer count	0.00789 relative 10-mer count	0.00384 relative 10-mer count
AGGATACACT	0.17 relative 10-mer count	0.0907 relative 10-mer count	0.116 relative 10-mer count
GGGTGGGTGA	0.104 relative 10-mer count	0.00505 relative 10-mer count	0.0012 relative 10-mer count
AAAAGCAGCC	0.136 relative 10-mer count	0.00261 relative 10-mer count	0.112 relative 10-mer count
CCTCACCCCC	0.156 relative 10-mer count	0.00683 relative 10-mer count	0.0018 relative 10-mer count
CTGCCCACCC	0.102 relative 10-mer count	0.00394 relative 10-mer count	0.00216 relative 10-mer count
CCCCCGCCTC	0.119 relative 10-mer count	0.00509 relative 10-mer count	0.0036 relative 10-mer count
CAAACAAGCA	0.102 relative 10-mer count	0.00362 relative 10-mer count	0.063 relative 10-mer count
CCCCGCACCC	0.179 relative 10-mer count	0.00812 relative 10-mer count	0.00252 relative 10-mer count
CCCCCTCACC	0.149 relative 10-mer count	0.00624 relative 10-mer count	0.00372 relative 10-mer count
AGGTGGGTGG	0.149 relative 10-mer count	0.00642 relative 10-mer count	0.00443 relative 10-mer count
AAAAAAGGCA	0.18 relative 10-mer count	0.00284 relative 10-mer count	0.13 relative 10-mer count
CCACCCCACC	0.411 relative 10-mer count	0.0178 relative 10-mer count	0.00731 relative 10-mer count
CCCCTCCCCG	0.128 relative 10-mer count	0.00527 relative 10-mer count	0.00216 relative 10-mer count
CCCCCCCCAA	0.109 relative 10-mer count	0.00316 relative 10-mer count	0.00288 relative 10-mer count

Sequence	binding signal (ZNF721 full-length)	binding signal (ZNF721 DBD1)	binding signal (ZNF721 DBD2)
AAGGCATACC	0.13 relative 10-mer count	0.00183 relative 10-mer count	0.114 relative 10-mer count
CCCCCACACC	0.231 relative 10-mer count	0.00821 relative 10-mer count	0.00779 relative 10-mer count
CACCCCCGCC	0.193 relative 10-mer count	0.00683 relative 10-mer count	0.00288 relative 10-mer count
ACCCACCCAC	0.196 relative 10-mer count	0.00922 relative 10-mer count	0.00887 relative 10-mer count
GGGGGCGGGA	0.119 relative 10-mer count	0.00537 relative 10-mer count	0.00144 relative 10-mer count
AGCGTATCCT	0.146 relative 10-mer count	0.0287 relative 10-mer count	0.192 relative 10-mer count
ACCCCCCACC	0.257 relative 10-mer count	0.0107 relative 10-mer count	0.00491 relative 10-mer count
AGCGTACCCA	0.188 relative 10-mer count	0.0311 relative 10-mer count	0.162 relative 10-mer count
GCACCCCCAC	0.107 relative 10-mer count	0.00523 relative 10-mer count	0.0174 relative 10-mer count
CCCGCCCACC	0.259 relative 10-mer count	0.0105 relative 10-mer count	0.0024 relative 10-mer count
GCATACCCAC	0.132 relative 10-mer count	0.00899 relative 10-mer count	0.154 relative 10-mer count
AGCATACCCA	0.391 relative 10-mer count	0.0246 relative 10-mer count	0.366 relative 10-mer count
CAAAAAAAAC	0.123 relative 10-mer count	0.00243 relative 10-mer count	0.0838 relative 10-mer count
ACCCACCCCA	0.167 relative 10-mer count	0.00798 relative 10-mer count	0.00515 relative 10-mer count
CCCTCCACCA	0.109 relative 10-mer count	0.00436 relative 10-mer count	0.00659 relative 10-mer count
CAAAAAGCAG	0.159 relative 10-mer count	0.00156 relative 10-mer count	0.172 relative 10-mer count
AACAGCATGA	0.198 relative 10-mer count	0.00188 relative 10-mer count	0.308 relative 10-mer count
CCTCCACCCA	0.111 relative 10-mer count	0.00505 relative 10-mer count	0.00527 relative 10-mer count
CCCCATCCCC	0.231 relative 10-mer count	0.0083 relative 10-mer count	0.0036 relative 10-mer count
CCACCCTCCA	0.123 relative 10-mer count	0.00587 relative 10-mer count	0.00815 relative 10-mer count
